Laboratory results as given in PubChem BioAssay (Tox21).
Results filed as inconclusive are left out. Activity calls are given as the source filed them. Unless noted, calls come from the whole dose curve; as a rule, active = well fitted curve in the direction sought with a large enough effect in the repeat runs; inconclusive = weak or mixed curves; inactive = no such curve, though single readings can be large; an effect the other way counts as inactive or inconclusive.

Key:
[1] = qHTS assay to identify small molecule antagonists of the retinoid-related orphan receptor gamma (ROR-gamma) signaling pathway - cell viability counter screen (AID 1159520); note: % is set by controls: 0 for no effect and ±100 for the full control effect; nearly all actives have a fitted effect of over 50% in size
Summary of the method: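 Tet-on ROR gamma CHO cells were given compounds for 2 hr, then doxycycline hyclate at 1 uM final, and incubated 16 hr at 37 C. Viability was measured as ATP content by CellTiter-Glo luminescence.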

[2] = molecular target: Nuclear receptor ROR-gamma (Homo sapiens) (UniProt P51449); experiment: qHTS assay to identify small molecule antagonists of the retinoid-related orphan receptor gamma (ROR-gamma) signaling pathway (AID 1159521;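 note: CHO cells with doxycycline inducible ROR-gamma driving an RORE luciferase reporter; top concentration of the series differs between compounds; % is set by controls: 0 for no effect and ±100 for the full control effect; nearly all actives have a fitted effect of over 50% in size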)
Summary of the method: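 Cells were plated, rested 4 h at 37 C, exposed to compounds for 2 h, then given 1 uM final doxycycline hyclate to induce RORγ expression. After 16 h, ONE-Glo luminescence from the ROR response element reporter was measured.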

[3] = qHTS assay to identify small molecule agonists of the AP-1 signaling pathway - cell viability counter screen (AID 1159525; calls by dose curve; note: nearly all actives have a fitted effect of over 55% in size)
Summary of the method: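 Same-well cytotoxicity counter screen of the Tox21 10K library in ME-180 cells. The readout is ATP-dependent luminescence after 5 h compound treatment. Data are normalised to DMSO and tetra n-octyl ammonium bromide controls.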

[4] = qHTS assay to identify small molecule agonists of the AP-1 signaling pathway (AID 1159526; calls by dose curve; note: % is set by controls: 0 for no effect and ±100 for the full control effect)
[5] = molecular target: Retinoic acid receptor RXR-alpha (Homo sapiens) (UniProt P19793); experiment: qHTS assay to identify small molecule agonists of the RXR signaling pathway (AID 1159527; calls by dose curve; note: % is set by controls: 0 for no effect and ±100 for the full control effect; nearly all actives have a fitted effect of over 35% in size)
Sequence of Retinoic acid receptor RXR-alpha (Homo sapiens) (P19793 whole entry, looked up): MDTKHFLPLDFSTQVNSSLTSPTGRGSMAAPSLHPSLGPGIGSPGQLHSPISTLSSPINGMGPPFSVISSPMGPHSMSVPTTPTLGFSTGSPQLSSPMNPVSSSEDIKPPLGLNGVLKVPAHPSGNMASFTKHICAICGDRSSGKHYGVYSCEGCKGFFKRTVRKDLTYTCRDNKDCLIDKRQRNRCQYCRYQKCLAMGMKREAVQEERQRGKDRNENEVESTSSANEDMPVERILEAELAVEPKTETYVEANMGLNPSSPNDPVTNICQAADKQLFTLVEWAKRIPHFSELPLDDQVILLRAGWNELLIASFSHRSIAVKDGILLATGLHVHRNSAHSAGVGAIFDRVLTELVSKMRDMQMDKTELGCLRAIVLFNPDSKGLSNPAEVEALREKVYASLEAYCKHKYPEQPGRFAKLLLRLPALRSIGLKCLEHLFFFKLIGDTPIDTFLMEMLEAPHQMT
Summary of the method: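 Cells plated at 2,000/well, rested 5 hr at 37 C, pin-dosed with DMSO compound solutions, incubated 16 hr, then loaded with B/G FRET substrate for 2 hr at RT before dual-emission fluorescence reading.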

[6] = qHTS assay to identify small molecule agonists of the RXR signaling pathway - cell viability counter screen (AID 1159529);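 note: HEK 293T cells carrying an RXR-alpha UAS beta-lactamase reporter; series mostly up to about 77 µM; % is set by controls: 0 for no effect and ±100 for the full control effect; nearly all actives have a fitted effect of over 50% in size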
Summary of the method: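 Steps: seed RXR-alpha-UAS-bla HEK 293T cells in assay medium containing 2% charcoal-stripped FBS; incubate 5 hr; add compounds in DMSO; incubate 16 hr at 37 C; after the bla read, add CellTiter-Glo and read luminescence at 30 min.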

[7] = qHTS assay to identify small molecule antagonists of the retinoid acid receptor (RAR) signaling pathway - cell viability counter screen (AID 1159551); note: % is set by controls: 0 for no effect and ±100 for the full control effect; nearly all actives have a fitted effect of over 35% in size
Summary of the method: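 Measured by luminescent ATP detection, viability reflects C3RL4 cells treated 6 h at 37 C with test chemicals in the presence of 1 uM (final) retinol.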

[8] = qHTS assay to identify small molecule antagonists of the retinoic acid receptor (RAR) signaling pathway (AID 1159552; note: % is set by controls: 0 for no effect and ±100 for the full control effect; nearly all actives have a fitted effect of over 50% in size)
Summary of the method: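 Retinol at 1 uM final stimulated RARE-luciferase expression in C3RL4 cells exposed to test compounds for 6 hr at 37 C. Reduced luminescence, read 30 min after detection reagent, indicated pathway antagonism.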

[9] = qHTS assay to identify small molecule antagonists of the estrogen related receptor (ERR) signaling pathway from Tox21 library - cell viability counter screen (AID 1224834); note: % is set by controls: 0 for no effect and ±100 for the full control effect; nearly all actives have a fitted effect of over 30% in size
Summary of the method: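 Seeded ERR cells were rested 6 h at 37 C/5% CO2 before compounds, positive and negative controls or DMSO were added. Incubation continued for 17.5 h, and viability was then quantified by CellTiter-Fluor fluorescence.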

[10] = molecular target: Luciferin 4-monooxygenase (Photinus pyralis) (UniProt P08659); experiment: qHTS assay to identify small molecule inhibitors of firefly luciferase (AID 1224835); note: series mostly up to about 120 µM; % is set by controls: 0 for no effect and ±100 for the full control effect; nearly all actives have a fitted effect of over 25% in size
Sequence of Luciferin 4-monooxygenase (Photinus pyralis) (P08659 whole entry, looked up): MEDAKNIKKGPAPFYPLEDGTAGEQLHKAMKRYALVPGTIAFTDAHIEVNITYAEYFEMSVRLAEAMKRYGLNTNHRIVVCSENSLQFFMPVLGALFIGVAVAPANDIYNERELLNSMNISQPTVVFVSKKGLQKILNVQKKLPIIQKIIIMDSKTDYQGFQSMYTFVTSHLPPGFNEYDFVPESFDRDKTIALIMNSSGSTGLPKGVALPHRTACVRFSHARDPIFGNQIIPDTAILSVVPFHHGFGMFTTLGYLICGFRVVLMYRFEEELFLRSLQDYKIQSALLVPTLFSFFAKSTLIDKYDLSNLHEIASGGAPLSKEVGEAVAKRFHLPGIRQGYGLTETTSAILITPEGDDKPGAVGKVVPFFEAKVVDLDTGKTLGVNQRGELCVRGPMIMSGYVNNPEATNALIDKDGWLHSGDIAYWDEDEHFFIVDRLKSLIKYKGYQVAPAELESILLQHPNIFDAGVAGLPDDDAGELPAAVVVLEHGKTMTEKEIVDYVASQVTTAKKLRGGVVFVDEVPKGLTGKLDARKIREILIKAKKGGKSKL
Summary of the method: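 Biochemical qHTS: compounds run as interplate titrations against purified firefly enzyme, with D-luciferin and ATP each at its KM concentration. Light output recorded by CCD imaging.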

[11] = qHTS assay to identify small molecule agonists of the constitutive androstane receptor (CAR) signaling pathway - cell viability counter screen (AID 1224836); note: series mostly up to about 92 µM; % is set by controls: 0 for no effect and ±100 for the full control effect; nearly all actives have a fitted effect of over 45% in size
Summary of the method: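 Cells were seeded and incubated 4 hrs. Compounds were added across 15 concentrations together with PK11195 at 0.75 uM final. Plates were incubated 23 hrs at 37 C. CellTiter-Fluor was added and fluorescence measured.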

CC1CNCC(C)O1 (stereo unspecified)
inactive: Potency [1] | Potency [2] | Potency [3] | Potency [4] | Potency [5] | Potency [6] | Potency [7] | Potency [8] | Potency [9] | Potency [10] | Potency [11]

C[Si](C)O[Si](C)C
inactive: Potency [1] | Potency [2] | Potency [3] | Potency [4] | Potency [5] | Potency [6] | Potency [7] | Potency [8] | Potency [9] | Potency [11]

CC(C)CCOCCC(C)C
inactive: Potency [1] | Potency [2] | Potency [3] | Potency [4] | Potency [5] | Potency [6] | Potency [7] | Potency [8] | Potency [9] | Potency [10] | Potency [11]

Clc1nc2ccccc2s1
inactive: Potency [1] | Potency [2] | Potency [3] | Potency [4] | Potency [5] | Potency [6] | Potency [7] | Potency [8] | Potency [9] | Potency [11]

CCC(C)c1ccccc1 (stereo unspecified)
inactive: Potency [1] | Potency [2] | Potency [3] | Potency [4] | Potency [5] | Potency [6] | Potency [7] | Potency [8] | Potency [9] | Potency [10] | Potency [11]

Oc1cc2ccccc2cc1O
inactive: Potency [1] | Potency [2] | Potency [3] | Potency [4] | Potency [5] | Potency [6] | Potency [7] | Potency [8] | Potency [9] | Potency [11]

C=CC(=O)OCCN(CC)CC
inactive: Potency [1] | Potency [2] | Potency [3] | Potency [4] | Potency [5] | Potency [6] | Potency [7] | Potency [8] | Potency [9] | Potency [10] | Potency [11]

CC1CCCCC1
inactive: Potency [1] | Potency [2] | Potency [3] | Potency [4] | Potency [5] | Potency [6] | Potency [7] | Potency [8] | Potency [9] | Potency [10] | Potency [11]

CCOC(=O)CN
inactive: Potency [1] | Potency [2] | Potency [3] | Potency [4] | Potency [5] | Potency [6] | Potency [7] | Potency [8] | Potency [9] | Potency [10] | Potency [11]

CC(C)C(=O)OCc1ccccc1
inactive: Potency [1] | Potency [2] | Potency [3] | Potency [4] | Potency [5] | Potency [6] | Potency [7] | Potency [8] | Potency [9] | Potency [10] | Potency [11]

CC(C)c1ccccc1N
inactive: Potency [1] | Potency [2] | Potency [3] | Potency [4] | Potency [5] | Potency [6] | Potency [7] | Potency [8] | Potency [9] | Potency [10] | Potency [11]

COc1nccnc1CC(C)C
inactive: Potency [1] | Potency [2] | Potency [3] | Potency [4] | Potency [5] | Potency [6] | Potency [7] | Potency [8] | Potency [9] | Potency [10] | Potency [11]

OCCCc1cccnc1
inactive: Potency [1] | Potency [2] | Potency [3] | Potency [4] | Potency [5] | Potency [6] | Potency [7] | Potency [8] | Potency [9] | Potency [10] | Potency [11]

Cc1cccc(N(C)C)c1
inactive: Potency [1] | Potency [2] | Potency [3] | Potency [4] | Potency [5] | Potency [6] | Potency [7] | Potency [8] | Potency [9] | Potency [10] | Potency [11]

COc1cccc(OC)c1O
inactive: Potency [1] | Potency [2] | Potency [3] | Potency [4] | Potency [5] | Potency [6] | Potency [7] | Potency [8] | Potency [9] | Potency [10] | Potency [11]

CCc1cccc(CC)c1N(COC)C(=O)CS(=O)(=O)O
inactive: Potency [1] | Potency [2] | Potency [3] | Potency [4] | Potency [5] | Potency [6] | Potency [7] | Potency [8] | Potency [9] | Potency [10] | Potency [11]

C/C=C/CO
inactive: Potency [1] | Potency [2] | Potency [3] | Potency [4] | Potency [5] | Potency [6] | Potency [7] | Potency [8] | Potency [9] | Potency [10] | Potency [11]

CCOCOCC
inactive: Potency [1] | Potency [2] | Potency [3] | Potency [4] | Potency [5] | Potency [6] | Potency [7] | Potency [8] | Potency [9] | Potency [10] | Potency [11]

O=C=NCc1cccc(CN=C=O)c1
inactive: activity, negative = cytotoxicity [1] 5.39% [at 19 µM] | activity change, negative = inhibition [2] -2.4% [at 19 µM] | viability change, negative = cytotoxic [3] -10.1% [at 15.8 µM] | activation [4] -14% [at 15.8 µM] | activation [5] -0.945% [at 15.8 µM] | activity change, negative = cytotoxicity [6] -2.82% [at 15.8 µM] | activity change, negative = cytotoxicity [7] 2.07% [at 19 µM] | activity, negative = inhibition [8] 6.56% [at 19 µM] | viability change, negative = cytotoxic [9] 0.396% [at 19 µM] | activity change, negative = inhibition [10] 3.61% [at 23.6 µM] | viability change, negative = cytotoxic [11] -4.88% [at 19 µM]
